Among all 5,500 compounds or so, about 2,000 (36%) were called active. Inconclusive results (about 18%) are left out. Cut-off read from the data, not from the text of the source: active = normalized growth mostly below about 0.91 (no sharp cut-off); inconclusive = no clear call, values can overlap the other calls; inactive = mostly above about 0.92. The list shows a part of the results.
Assay: chemical genetic growth profiling, strain panel (AID 1159580);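 note: tested at 20 µM; growth read once vehicle control cultures reached saturation at 30 °C; 1 = growth at the plate median or of vehicle wells; lower values mean less growth of the strain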
Details: S. cerevisiae deletion strains, growth OD

Measured: normalized growth

C1CCN2CC3CC(CN4CCCCC34)C2C1 (centres undefined)
inactive: locus YAL013W, strain DEP1, active compounds read low 1.01 | locus YAL021C, strain ccr4, active compounds read low 1 | locus YAL026C, strain drs2, active compounds read low 1.03 | locus YAL030W, strain snc1, active compounds read low 1.01 | locus YBL061C, strain skt5, active compounds read low 1.02 | locus YBR009C, strain hhf1, active compounds read low 1.02 | locus YBR021W, strain FUR4, active compounds read low 1 | locus YBR023C, strain chs3, active compounds read low 1.02 | locus YBR171W, strain sec66, active compounds read low 1.03 | locus YBR229C, strain ROT2, active compounds read low 1.01 | locus YBR231C, strain swc5, active compounds read low 1.01 | locus YBR279W, strain paf1, active compounds read low 1.02 | locus YCL011C, strain gbp2, active compounds read low 1.02 | locus YCL016C, strain dcc1, active compounds read low 1.02 | locus YCL029C, strain bik1, active compounds read low 1.01 | locus YCL061C, strain MRC1, active compounds read low 1.02 | locus YCL069W, strain vba3, active compounds read low 1.03 | locus YCR088W, strain abp1, active compounds read low 1.03 | locus YDL005C, strain med2, active compounds read low 1.03 | locus YDL035C, strain GPR1, active compounds read low 1.01 | locus YDL040C, strain nat1, active compounds read low 1.01 | locus YDL074C, strain BRE1, active compounds read low 1.01 | locus YDL101C, strain DUN1, active compounds read low 0.997 | locus YDL134C, strain PPH21, active compounds read low 1 | locus YDL185W, strain tfp1, active compounds read low 1.01 | locus YDL192W, strain arf1, active compounds read low 1.01 | locus YDR001C, strain nth1, active compounds read low 1.02 | locus YDR069C, strain doa4, active compounds read low 1.03 | locus YDR101C, strain arx1, active compounds read low 1.01 | locus YDR137W, strain rgp1, active compounds read low 1.02 | locus YDR150W, strain NUM1, active compounds read low 1.01 | locus YDR159W, strain sac3, active compounds read low 1.03 | locus YDR162C, strain NBP2, active compounds read low 0.993 | locus YDR195W, strain ref2 0.99 | locus YDR297W, strain sur2, active compounds read low 1.01 | locus YDR334W, strain swr1, active compounds read low 1.03 | locus YDR335W, strain msn5, active compounds read low 1.04 | locus YDR388W, active compounds read low 1 | locus YDR392W, strain spt3, active compounds read low 0.929 | locus YDR502C, strain sam2, active compounds read low 0.974 | locus YEL003W, strain gim4, active compounds read low 1.03 | locus YEL037C, strain rad23, active compounds read low 1.02 | locus YEL061C, strain CIN8 (second series), active compounds read low 1.03 | locus YEL061C, strain CIN8, active compounds read low 1.01 | locus YER015W, strain faa2, active compounds read low 1.01 | locus YER016W, strain bim1, active compounds read low 1.03 | locus YER110C, active compounds read low 1.02 | locus YER111C, strain swi4, active compounds read low 1.02 | locus YER155C, strain BEM2 (second series), active compounds read low 1.05 | locus YER155C, strain BEM2, active compounds read low 1.01 | locus YER167W, strain BCK2, active compounds read low 1.01 | locus YFR010W, strain ubp6, active compounds read low 1.02 | locus YGL078C, strain dbp3, active compounds read low 0.983 | locus YGL167C, strain pmr1, active compounds read low 1.02 | locus YGL173C, strain kem1, active compounds read low 1.03 | locus YGL227W, strain vid30, active compounds read low 1.02 | locus YGL240W, strain doc1, active compounds read low 1.03 | locus YGL248W, strain PDE1, active compounds read low 0.998 | locus YGL253W, strain hxk2, active compounds read low 1.02 | locus YGR078C, strain PAC10, active compounds read low 1 | locus YGR229C, strain SMI1, active compounds read low 1.01 | locus YHR013C, strain ard1, active compounds read low 1.01 | locus YHR027C, strain rpn1, active compounds read low 1.01 | locus YHR030C, strain SLT2, active compounds read low 1.01 | locus YHR079C, strain IRE1 (second series), active compounds read low 0.999 | locus YHR094C, strain hxt1, active compounds read low 1.01 | locus YHR129C, strain ARP1, active compounds read low 1 | locus YHR142W, strain chs7, active compounds read low 1 | locus YHR200W, strain rpn10, active compounds read low 1 | locus YIL066C, strain RNR3, active compounds read low 1.02 | locus YIL073C, strain SPO22, active compounds read low 1.07 | locus YIL125W, strain kgd1, active compounds read low 1 | locus YIR030C, strain dcg1, active compounds read low 1.01 | locus YJL092W, strain hpr5, active compounds read low 1.03 | locus YJL095W, strain BCK1 (second series), active compounds read low 1.02 | locus YJL095W, strain BCK1, active compounds read low 0.995 | locus YJL115W, strain asf1, active compounds read low 1.03 | locus YJL129C, strain trk1, active compounds read low 1.02 | locus YJL134W, strain LCB3, active compounds read low 1.01 | locus YJL154C, strain vps35, active compounds read low 1.02 | locus YJL164C, strain tpk1, active compounds read low 1.01 | locus YJL166W, strain qcr8, active compounds read low 1.02 | locus YJL168C, strain set2, active compounds read low 1.01 | locus YJL187C, strain SWE1 (second series), active compounds read low 1.01 | locus YJL187C, strain SWE1, active compounds read low 1.02
active: locus YDR318W, strain mcm21, active compounds read low 0.654 | locus YGL086W, strain mad1, active compounds read low 0.901 | locus YGR135W, strain pre9, active compounds read low 0.838 | locus YGR252W, strain gcn5, active compounds read low 0.732

— PubChem BioAssay AID1159580 (chemical genetic matrix, 2015)
